# Test results: the supplement of paper PMC4206461
# Tested on: Pseudomonas aeruginosa PA14 dppBCDF deletion mutant
# Assay: respiration area under curve with compound as sole nitrogen source, 24 h (OmniLog AUC (arbitrary units)); higher = more respiration / better utilisation as nitrogen source, active = 2000 or more; extreme values may be limits of the assay
# Description: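 Biolog Phenotype MicroArray plates PM6-PM8: each di/tripeptide is the sole nitrogen source. Tetrazolium reduction was read in the OmniLog every 15 min for 24 h at 37°C and summarised as area under the respiration curve (arbitrary units). Values below 2000 count as no respiration. Strain is the dipeptide ABC transporter deletion mutant.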
row,SMILES,respiration area under curve
1,CSCC[C@H](N)C(=O)N[C@@H](CC(=O)O)C(=O)O (plate: PM7),1590 (inactive)
2,NC(N)=NCCC[C@H](N)C(=O)N[C@@H](CCC(=O)O)C(=O)O (plate: PM6),8810 (active)
3,C[C@H](NC(=O)[C@@H](N)Cc1c[nH]c2ccccc12)C(=O)O (plate: PM7),744 (inactive)
4,CC[C@H](C)[C@H](NC(=O)CNC(=O)CN)C(=O)O (plate: PM8),1 (inactive)
5,C[C@@H](N)C(=O)NCC(=O)O (plate: PM8),0 (inactive)
6,O=C(O)[C@H](Cc1ccccc1)NC(=O)[C@@H]1CCCN1 (plate: PM7),3470 (active)
7,N[C@@H](Cc1ccccc1)C(=O)N[C@@H](Cc1c[nH]c2ccccc12)C(=O)O (plate: PM7),85 (inactive)
8,CC[C@H](C)[C@H](NC(=O)[C@@H](N)C(C)C)C(=O)O (plate: PM7),842 (inactive)
9,CC(C)C[C@H](N)C(=O)N[C@@H](CCCN=C(N)N)C(=O)O (plate: PM6),8540 (active)
10,N[C@@H](Cc1ccc(O)cc1)C(=O)NCC(=O)O (plate: PM7),3760 (active)
11,CC[C@H](C)[C@H](N)C(=O)N[C@H](C(=O)O)[C@@H](C)CC (plate: PM6),0 (inactive)
12,N[C@@H](Cc1ccc(O)cc1)C(=O)N[C@@H](CCC(=O)O)C(=O)O (plate: PM7),277 (inactive)
13,NCC(=O)NCC(=O)O (plate: PM6),98.5 (inactive)
14,C[C@@H](O)[C@H](N)C(=O)N[C@@H](CCCN=C(N)N)C(=O)O (plate: PM7),13800 (active)
15,O=C(O)[C@@H]1C[C@@H](O)CN1C(=O)[C@@H]1CCCN1 (plate: PM7),0 (inactive)
16,C[C@H](NC(=O)CN)C(=O)O (plate: PM6),48.2 (inactive)
17,CC(C)[C@H](NC(=O)[C@@H](N)CCC(=O)O)C(=O)O (plate: PM6),0 (inactive)
18,CC(C)C[C@H](NC(=O)[C@@H](N)Cc1ccc(O)cc1)C(=O)O (plate: PM7),5310 (active)
19,CC[C@H](C)[C@H](N)C(=O)N[C@@H](CCC(N)=O)C(=O)O (plate: PM6),873 (inactive)
20,CSCCC(N)C(=O)NC(CCSC)C(=O)O (stereo not given) (plate: PM7),0 (inactive)

row,SMILES,respiration area under curve
1,NC(N)=NCCC[C@H](NC(=O)[C@@H](N)CCCN=C(N)N)C(=O)O (plate: PM6),9250 (active)
2,CSCC[C@H](NC(=O)[C@H](C)N)C(=O)O (plate: PM8),2300 (active)
3,C[C@@H](NC(=O)CN)C(=O)O (plate: PM8),0 (inactive)
4,CC(C)C[C@H](N)C(=O)NCC(=O)O (plate: PM6),4090 (active)
5,N[C@@H](Cc1ccccc1)C(=O)N[C@@H](CC(=O)O)C(=O)O (plate: PM8),0 (inactive)
6,N[C@@H](CC(=O)O)C(=O)NCC(=O)O (plate: PM8),0 (inactive)
7,CC(C)CC(N)C(=O)NC(CC(=O)O)C(=O)O (stereo not given) (plate: PM6),735 (inactive)
8,C[C@@H](O)[C@H](N)C(=O)N1CCC[C@H]1C(=O)O (plate: PM7),0 (inactive)
9,CSCC[C@H](N)C(=O)N[C@@H](CCC(N)=O)C(=O)O (plate: PM7),3640 (active)
10,CC(C)[C@H](NC(=O)[C@@H](N)CO)C(=O)O (plate: PM7),3050 (active)
11,CC[C@H](C)[C@H](N)C(=O)N[C@@H](C)C(=O)O (plate: PM6),88.8 (inactive)
12,CSCC[C@H](NC(=O)[C@@H](N)[C@@H](C)O)C(=O)O (plate: PM7),204 (inactive)
13,CC(C)[C@H](N)C(=O)N[C@@H](CCCN=C(N)N)C(=O)O (plate: PM7),11700 (active)
14,CC(C)[C@H](NC(=O)[C@@H](N)CC(N)=O)C(=O)O (plate: PM6),4910 (active)
15,C[C@H](NC(=O)[C@@H](N)Cc1ccc(O)cc1)C(=O)O (plate: PM7),8840 (active)
16,CC(C)C[C@H](NC(=O)CN)C(=O)O (plate: PM6),0 (inactive)
17,N[C@@H](Cc1c[nH]c2ccccc12)C(=O)N[C@@H](Cc1c[nH]c2ccccc12)C(=O)O (plate: PM7),436 (inactive)
18,N[C@@H](Cc1ccccc1)C(=O)N[C@@H](CCC(=O)O)C(=O)O (plate: PM8),0 (inactive)
19,CC[C@H](C)[C@H](N)C(=O)N[C@@H](CCSC)C(=O)O (plate: PM6),0 (inactive)
20,C[C@H](N)C(=O)N[C@@H](Cc1c[nH]c2ccccc12)C(=O)O (plate: PM6),3230 (active)
